Screening data as filed in PubChem BioAssay.
A selection: hits, their analogues and other compounds. The true share with any hit is near 6.9%.
PLK1 PBD inh = blocks phosphopeptide binding to human PLK1 polo-box domain. P53350. Plk1 PBD binding of FITC phosphopeptide, fluorescence polarization. Potency, µM, actives largely listed as inhibitors. 2.8% of 360,000 active. AID 720504; note: series mostly up to about 57 µM; nearly all actives have a fitted effect of over 65% in size
Target sequence (P53350 whole entry, looked up, the tested form may be a part): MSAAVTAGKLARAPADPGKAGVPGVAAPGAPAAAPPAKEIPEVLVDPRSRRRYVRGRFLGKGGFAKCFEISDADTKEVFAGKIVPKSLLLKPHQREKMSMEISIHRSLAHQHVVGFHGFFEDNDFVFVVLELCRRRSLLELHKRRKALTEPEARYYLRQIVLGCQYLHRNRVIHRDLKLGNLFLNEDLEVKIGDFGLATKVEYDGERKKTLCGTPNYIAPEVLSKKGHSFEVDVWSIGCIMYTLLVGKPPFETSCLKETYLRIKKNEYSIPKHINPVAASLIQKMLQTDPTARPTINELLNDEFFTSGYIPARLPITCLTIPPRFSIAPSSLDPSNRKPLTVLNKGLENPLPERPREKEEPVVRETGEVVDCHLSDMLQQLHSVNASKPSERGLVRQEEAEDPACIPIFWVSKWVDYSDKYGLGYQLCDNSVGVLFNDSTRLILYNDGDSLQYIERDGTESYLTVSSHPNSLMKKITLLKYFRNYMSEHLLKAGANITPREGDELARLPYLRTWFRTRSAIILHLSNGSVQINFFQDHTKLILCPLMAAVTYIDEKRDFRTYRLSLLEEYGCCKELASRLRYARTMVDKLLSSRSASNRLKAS
HP1b chromo inh = blocks HP1-beta chromodomain binding to methylated histone tails; Potency, µM (highest dose often 114 µM), hits mostly inhibitors; AlphaScreen HP1-beta / biotin-H3K9me3 peptide binding; P83916; 0.56% of 390,000 active; note: nearly all actives have a fitted effect of over 70% in size
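AlphaScreen: HP1-beta (50 nM) preformed 30 min with biotin-H3(1-18)K9me3 peptide (50 nM) in PBS pH 7.4, 0.01% Tween-20. Compound added for 30 min at RT, then streptavidin donor/nickel chelate acceptor beads (10 ug/mL) for 30 min.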
L3MBTL1 inh = blocks human L3MBTL1 | Q9Y468 | AlphaScreen L3MBTL1–H3K9me1 peptide binding | Potency, µM (doses to about 57.1 µM), hits mostly inhibitors | 0.66% of 230,000 active | AID 485360; note: nearly all actives have a fitted effect of over 60% in size
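AlphaScreen proximity signal between nickel-chelate acceptor and streptavidin donor beads (final 10 ug/mL) reports binding of 50 nM L3MBTL1 to 75 nM biotin-H3 K9me1 peptide; complex incubated with compounds 30 min at room temperature; cefsulodin titration as control.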
BAZ2B block = BAZ2B (human) inhibition; Q9UIF8; AlphaScreen BAZ2B-H3K14Ac peptide displacement; Potency, µM (series often up to 114 µM), hits mostly inhibitors; 4.4% of 360,000 active; note: nearly all actives have a fitted effect of over 60% in size
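AlphaScreen displacement: compounds (up to 110uM) incubated 30 min at room temperature with a preformed 50 nM BAZ2B/50 nM biotinylated H3K14Ac peptide complex in PBS pH 7.4 with Tween-20. Donor and acceptor beads at 10 ug/mL final added, 20 min light-protected before reading.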
JMJD2A Tudor = inhibitors of human JMJD2A Tudor domain | O75164 | AlphaScreen JMJD2A-Tudor / H3K4me3 peptide binding | Potency, µM (series often up to 114 µM), hits mostly inhibitors | 4.4% of 390,000 active | AID 504339; note: nearly all actives have a fitted effect of over 50% in size
VDR inhibitor = inhibitors of human vitamin D receptor; VDR-SRC2-3 peptide fluorescence polarization, 2 h; Potency, µM, usual class: inhibitors; 0.93% of 400,000 active; AID 504847
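Inhibition of the VDR/SRC2-3 peptide interaction is quantified by fluorescence polarization. Compounds (23 nl, pintool) incubate with the reagents for 2 hours at ambient room temperature.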
Numbers stand for hits; [ ] = another dose, or the depositor's remark. Calls come from the whole dose curve; as a rule, active = well fitted curve in the direction sought with a large enough effect; inconclusive = small, poorly fitted or top-dose-only effect, or another doubt; inactive = no such curve, though single readings can be large; an effect the other way counts as inactive or inconclusive.

How did O=C(c1cccc(Cl)c1)N1c2ncnn2C2(CCCCC2)[C@@H]2CCCC[C@@H]21 do in these assays?
HP1b chromo inh: inactive; BAZ2B block: inactive; JMJD2A Tudor: inactive; VDR inhibitor: inactive

Results for Cc1ccc(C(=O)Nc2nc(-c3ccccn3)cs2)s1 ?
PLK1 PBD inh: inactive; HP1b chromo inh: inactive; L3MBTL1 inh: inconclusive; BAZ2B block: 20µM; JMJD2A Tudor: 56.2µM; VDR inhibitor: inactive

What do the screens show for `NC(=O)SCC(=O)Nc1ccccc1C(=O)O`?
PLK1 PBD inh: inactive; HP1b chromo inh: inactive; L3MBTL1 inh: inactive; BAZ2B block: inactive; JMJD2A Tudor: inactive; VDR inhibitor: 79.4µM

What do the screens show for `CCOc1cc(/C=C2\SC(=S)N(NC(=O)c3cccnc3)C2=O)ccc1O`?
PLK1 PBD inh: inactive; HP1b chromo inh: inconclusive; L3MBTL1 inh: inactive; BAZ2B block: 10µM; JMJD2A Tudor: inactive; VDR inhibitor: inactive

How did CCCNC(=S)N1CCC(Cc2ccccc2)CC1 do in these assays?
PLK1 PBD inh: inactive; HP1b chromo inh: inactive; BAZ2B block: inactive; JMJD2A Tudor: inactive; VDR inhibitor: inactive

What do the screens show for `CCOc1cc(OCC)cc(C(=O)NCc2ccco2)c1`?
PLK1 PBD inh: inconclusive; HP1b chromo inh: inactive; L3MBTL1 inh: inactive; BAZ2B block: inconclusive; JMJD2A Tudor: 89.1µM; VDR inhibitor: inconclusive

What do the screens show for `CN1C(=O)C(N=Nc2ccc([N+](=O)[O-])cc2)SC1=S` (centres undefined)?
PLK1 PBD inh: 13.4µM; HP1b chromo inh: inconclusive; JMJD2A Tudor: 22.4µM; VDR inhibitor: inactive

How did O=C(OCc1ccccc1)N1CCC2CC1c1cc(N3CCNCC3)ccc12 (centres undefined) do in these assays?
PLK1 PBD inh: inactive

Results for CNC(=O)C1C(=S)NC(N)=C(C#N)C1c1ccccc1 (centres undefined) ?
PLK1 PBD inh: 27µM; HP1b chromo inh: inactive; BAZ2B block: inactive; JMJD2A Tudor: 25µM; VDR inhibitor: 20µM

What do the screens show for `Cc1cc(C)nc(OC(C(=O)O)C(OCCc2ccccc2)(c2ccc(F)cc2)c2ccc(F)cc2)n1` (centres undefined)?
PLK1 PBD inh: inconclusive; HP1b chromo inh: inactive; L3MBTL1 inh: inactive; BAZ2B block: inactive; JMJD2A Tudor: inactive; VDR inhibitor: inconclusive

How did COC(=O)[C@H](Cc1ccccc1)NC(=O)O[C@@H]1C(=O)c2cc(OC)ccc2O[C@H]1c1cccc(OC)c1 do in these assays?
VDR inhibitor: inactive

How did CN1C(=O)/C(=C\c2cccc(OCc3ccccc3)c2)SC1=S do in these assays?
PLK1 PBD inh: inactive; HP1b chromo inh: inactive; BAZ2B block: inconclusive; JMJD2A Tudor: inactive; VDR inhibitor: inactive

Results for CCN1CCN(C(=S)c2ccc([N+](=O)[O-])cc2)CC1 ?
PLK1 PBD inh: 12µM; HP1b chromo inh: inactive; L3MBTL1 inh: inactive; BAZ2B block: inactive; JMJD2A Tudor: inconclusive; VDR inhibitor: 71µM

How did Nc1nc(SCC(=O)N2CCOCC2)[nH]c(=O)c1-c1ccccc1 do in these assays?
PLK1 PBD inh: inactive; HP1b chromo inh: inactive; L3MBTL1 inh: inactive; BAZ2B block: inactive; JMJD2A Tudor: inactive; VDR inhibitor: inactive

What do the screens show for `Cc1ccc(S(=O)(=O)c2c(C)nn(-c3ccccc3)c2OC(=O)c2ccco2)cc1`?
PLK1 PBD inh: inactive; HP1b chromo inh: inactive; L3MBTL1 inh: inactive; BAZ2B block: inactive; JMJD2A Tudor: 79.4µM; VDR inhibitor: inactive

How did O=C(CN1CCN(c2ccccn2)CC1)N1c2ccccc2Sc2ccc(C(F)(F)F)cc21 do in these assays?
PLK1 PBD inh: inactive; HP1b chromo inh: 16µM; L3MBTL1 inh: inactive; BAZ2B block: 22µM; JMJD2A Tudor: 2µM; VDR inhibitor: inactive

How did COC(=O)c1cc2oc3ccccc3c2n1CC(=O)Nc1ccc(OC)c(OC)c1 do in these assays?
HP1b chromo inh: inactive; BAZ2B block: inactive; JMJD2A Tudor: inactive; VDR inhibitor: inactive

How did COc1ccc(OC)c(C(=O)CN2C(=O)N(c3cc(C)cc(C)c3)S(=O)(=O)c3ccccc32)c1 do in these assays?
HP1b chromo inh: inactive; BAZ2B block: inactive; JMJD2A Tudor: inactive; VDR inhibitor: inactive

How did Cc1ccc(C(=O)NNC(=O)C2CCN(c3nccc(C)n3)CC2)cc1 do in these assays?
PLK1 PBD inh: inactive; HP1b chromo inh: inactive; L3MBTL1 inh: inactive; BAZ2B block: inactive; JMJD2A Tudor: inactive; VDR inhibitor: inactive

What do the screens show for `Nc1nc(SCC(=O)N2CCCC2)[nH]c(=O)c1-c1ccccc1`?
PLK1 PBD inh: 6.7µM; HP1b chromo inh: inconclusive; BAZ2B block: inactive; JMJD2A Tudor: inactive[11.4 µM]; VDR inhibitor: inactive

How did CCn1c(SCc2ccc(Cl)cc2)nnc1-c1ccccc1 do in these assays?
PLK1 PBD inh: 27µM; HP1b chromo inh: inactive; L3MBTL1 inh: inactive; BAZ2B block: inactive; JMJD2A Tudor: inactive[11.4 µM]; VDR inhibitor: inactive

Results for CCCCN(CC)CCOc1cccc2ccccc12 ?
VDR inhibitor: inactive

How did CC1=CC2=NC(=O)CC(C)(C(=O)N(CC(=O)NC3CCCC3)c3cc(C)cc(C)c3)N2C=C1 (centres undefined) do in these assays?
PLK1 PBD inh: 27µM; HP1b chromo inh: inactive; L3MBTL1 inh: inconclusive; BAZ2B block: inconclusive; JMJD2A Tudor: inactive; VDR inhibitor: inconclusive

What do the screens show for `CCN(CC)C(=O)CSc1nc(-c2cccs2)cc(-c2cccs2)c1C#N`?
PLK1 PBD inh: 11.9µM; HP1b chromo inh: inactive; L3MBTL1 inh: inactive; BAZ2B block: inactive; JMJD2A Tudor: inactive; VDR inhibitor: inconclusive

What do the screens show for `O=C(O)c1cc(S(=O)(=O)Nc2ccc(N3CCCCC3)cc2)ccc1Cl`?
PLK1 PBD inh: inactive; HP1b chromo inh: inactive; BAZ2B block: inactive; JMJD2A Tudor: inactive; VDR inhibitor: inactive

How did COc1cc(CC(=O)Nc2ccc3c(c2)CCC3)cc(OC)c1OC do in these assays?
PLK1 PBD inh: inactive; HP1b chromo inh: inactive; L3MBTL1 inh: inactive; BAZ2B block: inactive; JMJD2A Tudor: inactive; VDR inhibitor: inactive

Results for NCCCC[C@H]1NC(=O)[C@H](CCC(=O)O)NC(=O)c2cc([N+](=O)[O-])cc(I)c2OCC[C@@H](C(N)=O)NC1=O ?
PLK1 PBD inh: 7.5µM; HP1b chromo inh: inactive; L3MBTL1 inh: inactive; BAZ2B block: inactive; JMJD2A Tudor: 50µM; VDR inhibitor: inconclusive

Results for COC(=O)c1cccc(/C=N/NC(N)=S)c1O ?
PLK1 PBD inh: inactive; HP1b chromo inh: inactive; L3MBTL1 inh: inconclusive; BAZ2B block: 4.5µM; JMJD2A Tudor: inconclusive; VDR inhibitor: inactive

How did COc1ccc(OCC(O)CN2CCNCC2)cc1 (centres undefined) do in these assays?
PLK1 PBD inh: inactive; HP1b chromo inh: inactive; L3MBTL1 inh: inactive; BAZ2B block: inactive; JMJD2A Tudor: inactive; VDR inhibitor: inactive

Results for COc1ccc(OC)c(/C=N/Nc2nc(C)cc(=O)[nH]2)c1 ?
PLK1 PBD inh: inactive; HP1b chromo inh: inactive; BAZ2B block: 50.1µM; JMJD2A Tudor: inactive; VDR inhibitor: inactive
